D3 ag – activates the human D3 dopamine receptor; D3R DiscoveRx beta-arrestin cells, luminescence, 90 min; max activation, %; AID 652048; 410,000 tested, 0.58% active; in the data active = max activation above about 30%; also: 0% is about no effect
Target sequence (P35462 whole entry, looked up): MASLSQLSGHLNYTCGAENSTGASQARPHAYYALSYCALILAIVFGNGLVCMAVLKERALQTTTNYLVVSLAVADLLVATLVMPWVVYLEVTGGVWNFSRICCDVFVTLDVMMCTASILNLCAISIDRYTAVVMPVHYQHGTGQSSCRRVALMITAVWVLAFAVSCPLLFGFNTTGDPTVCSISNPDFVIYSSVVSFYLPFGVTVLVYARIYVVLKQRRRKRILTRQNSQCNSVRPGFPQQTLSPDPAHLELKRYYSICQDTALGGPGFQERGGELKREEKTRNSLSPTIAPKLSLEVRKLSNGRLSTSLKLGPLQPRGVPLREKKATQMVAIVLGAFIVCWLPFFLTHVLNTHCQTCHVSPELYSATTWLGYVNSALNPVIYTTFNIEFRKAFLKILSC
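Cells at 1500/well, incubated overnight, then treated with pinned compounds (dopamine as control) for 90 min at 37 degrees C. DiscoveRx reagent added for 30 - 60 minutes at room temperature; luminescence read.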
D1 ag – agonists of human D1 dopamine receptor | HEK293 T-REx D1 cells, calcium flux, agonist mode | 360,000 tested, 1% active | activation, % at 2 µM | P21728; in the data active = activation above about 30%; also: 0% is about no effect
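Tetracycline-induced HEK293 TREx D1 cells, force-coupled to calcium signalling, were dye-loaded with a no-wash calcium kit. Compound was pin-added after a 10 s baseline. Fluorescence was read kinetically at 1 cycle/s for 180 s, with calcium rises flagged as agonism.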
D1 antagonist – antagonists of human D1 dopamine receptor. P21728. HEK293 TREx D1 cells, calcium flux, dopamine EC80; stronger effect = lower value. activity change, negative = inhibition, % at 10 µM. 360,000 tested, 3.2% active; in the data active = activity change below about -30%; also: % is scaled to controls: 0 for no effect and ±100 for the full control effect
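Allosteric or orthosteric antagonism assessed as attenuation of the calcium response to EC80 dopamine, added 180 s after compound, in induced HEK293 Trex D1 cells loaded with no-wash calcium dye.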
D1 PAM – potentiators of human D1 dopamine receptor; HEK293 TREx D1 cells, calcium flux, dopamine EC20 potentiation; potentiation, % at 10 µM; 360,000 tested, 0.036% active; in the data active = potentiation above about 30%; also: 0% is about no effect
DRD3 antagonist – antagonists of human D3 dopamine receptor. max response, negative = inhibition, %. D3R cells, DiscoveRx beta-arrestin luminescence, antagonist mode; stronger effect = lower value. P35462. 360,000 tested, 2.5% active; in the data active = max response below about -50%; inconclusive = no clear call, values can overlap the other calls; also: % is scaled to controls: 0 for no effect and ±100 for the full control effect
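Cells expressing the human receptor were seeded at 1500 cells/well, incubated overnight at 37 degrees C in 5% CO2, then exposed to library compounds with dopamine controls for 90 minutes at 37 degrees C before luminescent detection.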
* marks the source's active call; other numbers are inactive results; ? = inconclusive; . = no result shown. A selection: hits, their analogues and other compounds. The true share with any hit is near 6.1%.

SMILES	D3 ag	D1 ag	D1 antagonist	D1 PAM	DRD3 antagonist
COc1ccc2cc(CNc3ccc(C)cc3)c(=O)n(CC(=O)Nc3cccc(C(F)(F)F)c3)c2c1	-3	0	11	0	.
CCOC(=O)c1csc(-c2ccc3c(c2)CCO3)n1	-17	1	2	-2	-23
N#CCCNCC1(c2ccccc2)CCCC1	4	1	-5	-6	-54*
CC(=O)Nc1ccc(S(=O)(=O)Nc2ccc(C(=O)NCC(=O)O)cc2)cc1	4	2	-66*	-3	3
COc1cc([N+](=O)[O-])ccc1NC(=O)NCC1CCN(Cc2ccc(Cl)cc2)CC1	-16	31*	-33*	-10	-73*
CO[C@H]1C[C@H](O[C@H]2[C@H](C)[C@@H](O[C@@H]3O[C@H](C)C[C@H](N(C)C)[C@H]3OC(C)=O)[C@@H](C)C[C@]3(CO3)C(=O)[C@H](C)[C@@H](OC(C)=O)[C@@H](C)[C@@H](C)OC(=O)[C@@H]2C)O[C@@H](C)[C@@H]1OC(C)=O	6	.	.	.	.
Fc1cccc(CCN2CCNC[C@H]2Cc2cccc3ccccc23)c1	20	40*	9	-3	27
O=C(CCS(=O)(=O)c1nc(-c2ccc3c(c2)OCO3)cc(C(F)(F)F)n1)Nc1ccccc1C(F)(F)F	-15	5	-11	0	.
CSc1cccc(NC(=O)CCCOc2ccc(Cl)cc2C)c1	-3	6	0	-3	-1
CC(C)(C)c1ccc(C(=O)CCC(=O)OCC(=O)NCCc2ccc(S(N)(=O)=O)cc2)cc1	3	5	-34*	-4	1
Cc1ccc(C2C(C#N)=C(N)SC(N)=C2C#N)cc1	4	18	0	-2	-1
COc1ccc(N2CCN(Cc3nc4c(c(=O)[nH]c(=O)n4C)n3Cc3ccccc3)CC2)cc1	-13	1	-8	-2	.
Cc1cc(C)n2c(SCc3ccc(Cl)cc3Cl)nnc2n1	6	42*	8	10	-6
Cc1ccc(Cn2ccc(NC(=O)c3nn(C)cc3Cl)n2)cc1	6	3	-1	-3	-13
Cc1cc(C)n2nc(SCC(=O)Nc3ccc(S(=O)(=O)N(C)C)cc3)nc2n1	4	5	-39*	-2	6
COCC(C)n1c(C)cc(C(=O)COC(=O)c2cc(=O)[nH]c3ccccc23)c1C (configuration not stated)	-5	.	.	.	-15
Cc1ccc(-c2nc(Nc3ccc(O)cc3)c3ccccc3n2)cc1	1	0	-23	-6	0
COc1ccccc1N1CCN(CCCNC(=O)Cn2ncc3c([nH]c4ccccc43)c2=O)CC1	-22	0	-30	-13	-108*
COc1ccc(CNc2nc(NCc3ccc(OC)c(OC)c3)n(C(=O)c3cccs3)n2)cc1OC	45*	3	2	2	60
COc1cc(C)c(S(=O)(=O)N2CCOCC2)cc1C(C)C	3	2	-20	-4	-88*
NC1=NC(=Nc2ccc(Cl)cc2)c2ccccc21	-3	1	-41*	-14	-1
COc1ccc(C2CC(c3ccc(Br)cc3)=NN2C(=O)CCC(=O)O)cc1OC (configuration not stated)	4	-2	1	-7	-24
O=C(O)CCc1cc(I)c(Oc2ccc(O)c(I)c2)c(I)c1	.	85*	0	-9	.
Cc1onc(-c2ccccc2)c1C(=O)OCC(=O)Nc1ccc(C#N)cc1	7	10	-31*	-2	14
COc1ccccc1NC(=O)OCC#CCOC(=O)Nc1ccccc1OC	-3	23	-58*	-4	-5
SMILES	D3 ag	D1 ag	D1 antagonist	D1 PAM	DRD3 antagonist
COc1ccccc1N1CCN(CC(O)c2ccccc2)CC1 (configuration not stated)	-21	1	6	-2	-55*
COc1ccc(-n2ccnc2SCC(=O)Nc2ccccc2)cc1	-1	3	-4	-3	4
CC1(C)Cc2cccc(C(=O)Nc3ccc(Cl)cc3)c2O1	2	4	-34*	-4	19
O=C(NCCCN1CCN(CCCNC(=O)c2cccc(Cl)c2)CC1)c1cccc(Cl)c1	-7	3	-8	-4	9
Brc1[nH]nc2ccccc12	-12	2	-33*	-5	-10
Cc1ccc(OCC(=O)Nc2ccc3nc(SCC(=O)N4CCOCC4)sc3c2)cc1C	14	7	-8	-1	.
O=C(C1CCCN(Cc2ccccc2Br)C1)N1CCCCC1 (configuration not stated)	-6	2	7	-2	-85*
Cn1cccc1/C=C1\CC(C(C)(C)C)C/C(=C\c2cccn2C)C1=O (configuration not stated)	2	123*	-8	2	35
Cc1ccc(S(=O)(=O)N2CCN(S(=O)(=O)c3ccccc3)C2)cc1	3	2	-17	-8	-51*
O=C1CC(c2ccc(Cl)cc2)CC(=O)C1CS(=O)(=O)c1ccccc1 (configuration not stated)	-13	1	-10	0	?
Cc1ccccc1CSCc1nc2ccccc2[nH]1	-5	13	-30*	-9	4
CN(CC(=O)Nc1cccc(C(F)(F)F)c1)Cc1ccccc1	-39	17	-19	-5	-54*
COc1ccccc1-c1nnc(SC/C(O)=C(\C#N)c2nc3ccccc3[nH]2)n1C1CCCCC1	2	1	-34*	-1	13
COC(=O)CN1C(=O)CSc2ccc(S(=O)(=O)Nc3ccc(C)c(Cl)c3)cc21	3	-2	6	-2	.
CCOc1ccc(CCNC(=O)Cn2nnc(-c3ccc(C(F)(F)F)cc3)n2)cc1OCC	9	-1	4	-5	.
CCOc1ccccc1N(CC(=O)Nc1ccccc1C(=O)O)S(C)(=O)=O	-5	0	-45*	-6	-8
C=CCc1ccccc1OCC(O)CN1CCN(c2ccc(OC)cc2)CC1 (configuration not stated)	-4	5	-64*	-8	-82*
C=C(C)c1cccc(C(C)(C)NC(=O)NC2CCN(Cc3ccccc3)CC2)c1	-15	6	7	1	-77*
c1ccc(-c2nc(-n3ccnc3)nc(-n3ccnc3)n2)cc1	5	3	-14	-7	28
CCOc1ccc(CNC(=O)C2CCCN(S(=O)(=O)c3ccc4c(c3)CCCC(=O)N4)C2)cc1 (configuration not stated)	5	3	-24	-7	.
COc1ccc(CNCC2COc3ccccc3O2)cc1 (configuration not stated)	4	5	9	2	-100*
Cc1ccc(NC(=O)C(=O)NCC(c2ccc3c(c2)OCO3)N2CCOCC2)cc1C (configuration not stated)	10	1	-20	-7	.
CCS(=O)(=O)c1ccc(O)c(Nc2cc(C)nc(SC)n2)c1	6	-2	-8	0	.
Cc1ccc(NC(=O)CSc2nnc(N)s2)c(C)c1	-14	0	7	-3	.
COc1cc(F)cc(C2=CC(=O)C[C@H](c3ccc(F)cc3)C2)c1	-16	2	.	7	-79*
CN(c1ccc(C(=O)Nc2cccnc2)cc1)S(=O)(=O)c1ccc(Cl)cc1	3	15	-41*	-2	-7
CCCNC(=O)N1CCCN(S(=O)(=O)c2ccc3c(ccn3CC)c2)CC1	-3	1	3	-1	.
COC(=O)c1ccccc1NC(=O)Cn1c(=O)n(-c2ccc(C)cc2)c(=O)c2ccccc21	0	4	8	0	.

Screening results from PubChem.
